Among the test systems are NCI-H23 lung; NCI-H226 lung; NCI-H322M lung; HOP-62 NSCLC; NCI-H460 lung; HOP-92 NSCLC; NCI-H522 lung; A549/ATCC NSCLC; 786-0 renal; COLO 205 colon.
Holding throughout (test): NCI-60 one-dose screen, 48 h (100 = growth as untreated, 0 = no growth, -100 = all killed)
Common to all, as to conditions: 10 µM unless noted

The panel holds about 83,000 compounds, 20% with a hit somewhere; the sample as a whole holds those more often.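 Treatment: one concentration, 48 hours, 96-well format. Scoring: percent growth, with anything below 10 considered active.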 A number with no mark means an inactive call. The source made the active and inactive calls.

As for `O=C(CCCCCNC1=CC(=O)c2ccccc2C1=O)NCCC[Te]c1ccccc1`, the growth in the assay on NCI-H23 lung was -12.9% (active); with NCI-H226 lung, -54.6% (active); in the assay with NCI-H322M lung, -8.86% (active); with HOP-62 NSCLC, -51% (active); with NCI-H460 lung it was -45.3% (active); with HOP-92 NSCLC, -32.4% (active). Also, the growth with NCI-H522 lung is -18.5% (active); with A549/ATCC NSCLC, -45.4% (active); with 786-0 renal it was -48.5% (active); in the assay on COLO 205 colon, -57% (active).
In the case of `CCn1nccc1NC(=O)C(=O)c1cn(Cc2ccc(F)cc2)c2cccc(OC)c12`, the growth is 95.8% in the assay on NCI-H23 lung; 75.1% in the assay on NCI-H226 lung; 102% with NCI-H322M lung; 75.9% with HOP-62 NSCLC; 98.2% in the assay with NCI-H460 lung; 46.6% with HOP-92 NSCLC. In addition, the growth with NCI-H522 lung is 57.3%; with A549/ATCC NSCLC, 92.4%; in the assay with 786-0 renal, 72.7%; with COLO 205 colon, 106%.
On to `c1ccc(CSC(c2ccccc2)c2ccccc2)cc1`, for which the growth in the assay on NCI-H23 lung is 101%; in the assay on NCI-H226 lung, 111%; with NCI-H322M lung, 119%; with HOP-62 NSCLC, 116%; in the assay on NCI-H460 lung, 105%; in the assay with HOP-92 NSCLC, 76.2%. Also, the growth in the assay on NCI-H522 lung was 97.6%; in the assay with A549/ATCC NSCLC it was 103%; with 786-0 renal, 91.3%; with COLO 205 colon it was 101%.
For the compound `O=C(O)C(O)C(O)C1[O][Sb]([c]2ccc([N+](=O)[O-])cc2)[O]C1CO` (stereo not given), the growth in the assay with NCI-H23 lung was 101%; in the assay with NCI-H226 lung, 93.4%; with NCI-H322M lung it was 102%; with HOP-62 NSCLC, 110%; in the assay on NCI-H460 lung it was 100%; in the assay with HOP-92 NSCLC, 102%. In addition, the growth in the assay on NCI-H522 lung is 94.6%; in the assay with A549/ATCC NSCLC it was 94.4%; with 786-0 renal, 104%; in the assay on COLO 205 colon it was 115%.
As to `COc1ccc(/C=C\c2cc(OC)c(OC)c(OC)c2)c(NS(=O)(=O)c2ccc(C)cc2)c1O`, the growth was 23.2% in the assay on NCI-H23 lung; 33.9% with NCI-H226 lung; 43.6% in the assay with NCI-H322M lung; 80.7% in the assay on HOP-62 NSCLC; 6.42% (active) in the assay with NCI-H460 lung; 44.4% with HOP-92 NSCLC. The growth is -17.3% (active) in the assay with NCI-H522 lung, 26.6% in the assay with A549/ATCC NSCLC, 18.8% with 786-0 renal and -15.5% (active) in the assay with COLO 205 colon.
`CCNc1nc(Cl)nc(NCC)n1`: the growth is 111% with NCI-H23 lung; 90.4% with NCI-H226 lung; 100% in the assay with NCI-H322M lung; 93% with HOP-62 NSCLC; 102% with NCI-H460 lung; 65.1% with HOP-92 NSCLC. In addition, the growth in the assay with NCI-H522 lung is 105%; in the assay on A549/ATCC NSCLC it was 85.7%; in the assay with 786-0 renal, 108%; in the assay with COLO 205 colon it was 102%.
As to `Clc1ccc(N2COOC3(OOC2)C2CC4CC(C2)CC3C4)cc1`, the growth in the assay on NCI-H23 lung is 22%; with NCI-H226 lung, 95.8%; in the assay with NCI-H322M lung, 76.4%; in the assay with HOP-62 NSCLC, 45.9%; in the assay with NCI-H460 lung it was 61.5%; in the assay on HOP-92 NSCLC it was -23.1% (active). Also, the growth is -53.2% (active) in the assay with NCI-H522 lung, 47.4% in the assay with A549/ATCC NSCLC, -4.34% (active) with 786-0 renal and 101% with COLO 205 colon.
For `Cc1c(O)c(CN(CCCl)CCCl)cc(CN(CCCl)CCCl)c1O`, the growth in the assay on NCI-H23 lung is 102%; with NCI-H226 lung it was 95.6%; with NCI-H322M lung, 94.8%; with HOP-62 NSCLC it was 102%; in the assay on NCI-H460 lung, 31.4%; in the assay on HOP-92 NSCLC, 47.3%. Also, the growth was 79.4% with NCI-H522 lung, 67.8% in the assay with A549/ATCC NSCLC, 99.6% with 786-0 renal and 78.1% with COLO 205 colon.
Regarding `O=C1OCC2=C1C(c1ccccc1)c1cc3c(cc1N2)OCO3` (stereo not given), the growth was 16.1% in the assay with NCI-H23 lung; -9.94% (active) with NCI-H226 lung; 46.9% in the assay on NCI-H322M lung; 15% in the assay with HOP-62 NSCLC; 5.45% (active) with NCI-H460 lung; 30.8% with HOP-92 NSCLC. Besides, the growth with NCI-H522 lung is -40.3% (active); in the assay with A549/ATCC NSCLC, 12.6%; with 786-0 renal, 15.9%; with COLO 205 colon, -65.7% (active).
Consider `CC(=O)Nc1ccc(NC(=O)c2ccc([As](O)O)cc2)cc1`, for which the growth was 103% with NCI-H23 lung; 116% in the assay with NCI-H226 lung; 118% in the assay with NCI-H322M lung; 131% with HOP-62 NSCLC; 104% in the assay on NCI-H460 lung; 112% with HOP-92 NSCLC. Moreover, the growth is -2.06% (active) in the assay with NCI-H522 lung, 114% in the assay with A549/ATCC NSCLC, 107% in the assay with 786-0 renal and 108% in the assay with COLO 205 colon.
Take `COC(=O)[C@@H](C)C[C@H](Cc1ccccc1)NC(=O)c1nc([C@@H](C[C@H](C(C)C)N(C)C(=O)[C@@H](NC(=O)[C@H]2C[C@H](O)CCN2C)C(C)C)OC(C)=O)sc1C(C)C`: the growth in the assay on NCI-H23 lung is 23.8%; with NCI-H226 lung it was -35.5% (active); with NCI-H322M lung, 26.5%; in the assay with HOP-62 NSCLC it was 1.87% (active); in the assay with NCI-H460 lung it was 2.31% (active); in the assay with HOP-92 NSCLC, 25%. Besides, the growth in the assay with NCI-H522 lung is -21.9% (active); in the assay with A549/ATCC NSCLC, 10.7%; in the assay with 786-0 renal, 3.94% (active); with COLO 205 colon, -65.9% (active).
`CC(C)CCC1(CCCl)C(=O)NC(=O)NC1=O`: the growth was 99.6% with NCI-H23 lung; 96.6% with NCI-H226 lung; 101% with NCI-H322M lung; 106% in the assay with HOP-62 NSCLC; 101% with NCI-H460 lung; 91.2% in the assay with HOP-92 NSCLC. Moreover, the growth was 104% in the assay with NCI-H522 lung, 91% with A549/ATCC NSCLC, 96.1% in the assay with 786-0 renal and 110% in the assay with COLO 205 colon.
As for `O=[N+]([O-])CC(O)C(Cl)(Cl)Cl` (stereo not given), the growth is 98.6% in the assay with NCI-H23 lung; 103% in the assay with NCI-H226 lung; 103% in the assay with NCI-H322M lung; 99.8% in the assay with HOP-62 NSCLC; 101% with NCI-H460 lung; 93.2% in the assay on HOP-92 NSCLC. Also, the growth with NCI-H522 lung is 99.1%; in the assay with A549/ATCC NSCLC it was 106%; in the assay with 786-0 renal, 103%; in the assay with COLO 205 colon, 98.2%.

(Values after PubChem BioAssay (NCI).)
